Rab2A wt mod: changes GTP binding to wildtype dog Rab2A, up or down. P61105. GST-Rab2 wt beads, Bodipy-GTP binding, flow cytometry. GTP binding activity, % at 10 µM. 190,000 tested, 0.19% active;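 active = GTP binding activity at least 20 points away from 100%, either lowered or raised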;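 note: 0% = beads with excess unlabeled GTP and 100% = no-compound control corrected for plate trend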
HRas wt GTP: modulators of GTP binding to human HRas wildtype; GTP binding activity, % at 10 µM; GST-Ras wt beads, Bodipy-FL-GTP binding, flow cytometry; actives lie on both sides; P01112; AID 759; 190,000 tested, 0.14% active;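 active = GTP binding activity at least 20% away from the 100% baseline, either lowered as inhibitor or raised as activator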;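 note: 0% = unlabeled GTP competition control and 100% = no-compound control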
Target sequence (P01112 whole entry, looked up): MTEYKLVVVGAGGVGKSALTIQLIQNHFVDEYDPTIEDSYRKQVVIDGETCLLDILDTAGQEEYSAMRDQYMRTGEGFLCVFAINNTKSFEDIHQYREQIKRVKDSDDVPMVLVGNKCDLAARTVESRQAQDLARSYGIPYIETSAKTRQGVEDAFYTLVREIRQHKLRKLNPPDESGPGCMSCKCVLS
Rab7 wt GTP bind: modulators of GTP binding to dog Rab7 wildtype GTPase; GST-Rab7 beads, fluorescent GTP binding, flow cytometry; actives lie on both sides; untreated = 100%, excess cold GTP = 0%; GTP binding activity (percent of control), % at 10 µM; 190,000 tested, 0.055% active; AID 758;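 active = fluorescent GTP binding to Rab7 beads changed by at least 20 points from the 100% baseline, either direction, mostly lower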;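 note: median green fluorescence of bound Bodipy-FL-GTP per Rab7 bead population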
Cdc42 wt: human Cdc42 wildtype GTP binding change, either direction; P60953; GST-Cdc42 beads, Bodipy-GTP binding, flow cytometry; actives lie on both sides; percent activity (GTP binding), % at 10 µM; 190,000 tested, 0.2% active; AID 761;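 active = percent activity GTP binding at least 20 points away from the 100% baseline, either down as inhibitor or up as activator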;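 note: median bead fluorescence of bound Bodipy-FL-GTP at 100 nM; 0% = excess unlabeled GTP control and 100% = no compound control; below 100% means less GTP binding so inhibitor and above means activator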
Target sequence (P60953 whole entry, looked up): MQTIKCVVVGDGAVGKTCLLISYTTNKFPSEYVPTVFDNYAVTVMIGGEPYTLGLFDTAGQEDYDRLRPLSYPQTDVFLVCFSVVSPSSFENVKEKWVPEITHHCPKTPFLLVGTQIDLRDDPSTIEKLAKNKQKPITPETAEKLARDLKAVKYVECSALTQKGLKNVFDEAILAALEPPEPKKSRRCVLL
Rac1 mut GTP: human Rac1 activated mutant GTP binding change | P63000 | GST-Rac1 activated beads, fluorescent GTP binding, flow cytometry; actives lie on both sides; 100% means binding = to untreated wells | percent activity (GTP binding), % at 10 µM | 190,000 tested, 0.11% active | AID 764;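 active = GTP binding at least 20 percentage points away from the 100% baseline, in either direction, so actives lie on both sides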
Rac1 wt modul: alters GTP binding to wildtype human Rac1 | P63000 | GST-Rac1 beads, fluorescent GTP binding, flow cytometry; actives lie on both sides; 0 = cold GTP competed, 100 = untreated | GTP binding activity (% of control), % at 10 µM | 190,000 tested, 0.27% active | AID 757;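 active = GTP binding activity at least 20 points away from the 100% control level, either lower or higher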
Numbers without * were called inactive; [ ] = remark or other dose. Shown are actives, neighbours in structure and some others; about 0.37% of the full set was active somewhere.

SMILES	Rab2A wt mod	HRas wt GTP	Rab7 wt GTP bind	Cdc42 wt	Rac1 mut GTP	Rac1 wt modul
Cc1c(C(=O)N/N=C/c2ccncc2)no[n+]1[O-]	99	100	103	99	97	100
COc1ccc(CNC(=O)CN(Cc2ccc(OC)cc2)C(=O)c2csnn2)cc1	99	98	102	97	95	98
CCOC(=O)c1cnc2c(C#N)cnn2c1N	73*	72*	88	77*	86	73*
O=C(OC1CCCCC1)c1ccc(NC(=O)C2CCCCC2)cc1	99	97	95	79*	99	99
O=C(CNC(=O)Cc1ccccc1)N=Nc1c(O)n(Cc2ccc3c(c2)OCO3)c2ccccc12	78*	84	90	90	88	78*
Cc1cc2nc3c(=O)n(C4CCCCC4)c(=O)[nH]c3nc2cc1N	73*	76*	93	79*	87	74*
CC(C)Cc1nc2oc3c(Cl)ncnc3c2c2c1CCC2	99	101	97	100	99	101
O=C(O)Cc1coc2cc3c(cc12)CCC3	89	88	79*	91	87	88
COC(=O)c1ccc(COc2ccc(/C=C(\C#N)c3nc4ccccc4[nH]3)cc2OC)o1	101	99	99	101	98	102
O=C(Nc1ccc(N2CCCCC2)cc1)c1ccc2ccccc2n1	98	95	106	95	91	92
O=C(CN1CCN(CCOCCO)CC1)N1c2ccccc2Sc2ccc(Cl)cc21	102	103	102	112	103	120*[activator]
Cc1cc(C)n2nc(C(=O)N3CCCC(CNS(=O)(=O)c4cccs4)C3)cc2n1 (stereo not given)	33*	35*	22*	34*	31*	28*
CC(=O)Nc1ccc(N2C(=O)c3ccc(C(=O)Nc4nnc(SCc5ccc(F)cc5)s4)cc3C2=O)cc1	97	73*	94	97	93	99
COc1ccc2nc(-n3c(O)c(C4=c5ccccc5=NC4=O)[nH]c3=S)sc2c1	89	91	94	93	91	92
Cc1cc2[nH]c3c(c[n+](C)c4ccccc34)c2cc1C	87	87	94	85	94	76*
COc1ccc([N+](=O)[O-])cc1NC(=S)NC(NC(=O)Cc1ccc(OC)c(OC)c1)C(Cl)(Cl)Cl (stereo not given)	55*	57*	90	54*	79*	74*
CC(C)Sc1nc(-c2ccccc2)cc(=O)[nH]1	109	110	104	115	105	128*[activator]
S=C(Nc1ccc(Oc2ccccc2)cc1)NC1CCCCCC1	96	100	101	79*	100	109
NC(=O)c1c(NC(=O)c2ccncc2)sc2c1CCCC2	86	88	94	85	92	87
Cc1cccc(NC(=O)COc2cccc3c2CCN(Cc2ccccc2)C3=O)c1C	102	99	100	99	97	100
O=C(Nc1ccc(S(=O)(=O)N2CCCC2)cc1)c1cccs1	97	101	103	96	94	98
CC1=NC(=O)C(N=Nc2ccccc2)N1c1ccccc1 (stereo not given)	95	98	99	97	98	100
O=S1(=O)N=C(N=Nc2c(O)[nH]c3ccccc23)c2ccccc21	82	87	96	80	87	77*
CC(C)n1c(O)c(N=Nc2ccc(Cl)nn2)c2ccccc21	129*[activator]	121*[activator]	117	116	117	114
Cc1cc(C(=O)N=Nc2c(O)n(C(C)C)c3ccccc23)n[nH]1	96	96	97	94	93	93
SMILES	Rab2A wt mod	HRas wt GTP	Rab7 wt GTP bind	Cdc42 wt	Rac1 mut GTP	Rac1 wt modul
Cc1ccc(Sc2c(C)nn(C(=O)C3CC3)c2C)cc1	81	84	90	82	79*	78*
C=CCN1C(=NC(=O)CCCC(=O)O)SC2CS(=O)(=O)CC21 (stereo not given)	99	97	76*	104	99	100
Cc1ccnc(NC(=S)NC(=O)/C=C/c2ccc(Cl)cc2)c1	102	103	102	101	101	105
COc1ccc(-c2cc(=O)c(C(=O)c3ccc(C)cc3)n[nH]2)cc1	99	100	110	95	105	121*[activator]
Nc1nonc1C(=O)NCCN=Cc1ccccc1O	103	104	99	106	101	105
Cn1nc(C(=O)Nc2cccnc2)c2ccccc2c1=O	69*	74*	92	73*	86	85
O=C(Nc1nc(-c2ccc(S(=O)(=O)N3CCCC3)cc2)cs1)c1cccs1	70*	71*	90	71*	84	87
O=c1[nH]c2sc3c(c2c2nncn12)CCCC3	77*	78*	85	79*	88	76*
N#C/C(=C\c1ccncc1)c1nc2ccccc2[nH]1	42*	43*	26*	41*	35*	31*
COc1cccc(NC(=O)NCCCN2CCN(c3ccc(F)cc3)CC2)c1	98	98	76*	100	100	99
O=C(COC(=O)C12CC3CC(CC(C3)C1)C2)Nc1nc2c(F)c(F)c(F)cc2s1	94	94	93	74*	96	93
COCCn1c(=S)[nH]c2cc(C(=O)N3CCc4ccccc4C3)ccc2c1=O	103	102	103	104	95	124*[activator]
O=C(O)CCC(=O)Nc1ccc(C(=O)OC2CCCCC2)cc1	99	99	96	97	99	97
CCC(COC(=O)Nc1ccccc1)NC(=O)OC(C)C (stereo not given)	99	98	99	99	97	99
CCc1nnc2c(N(C)C)nc3ccccc3n12	85	89	88	92	91	76*
COCCN1C(=S)NC(c2cccc(C(F)(F)F)c2)C(C(=O)N2CCOCC2)=C1C (stereo not given)	92	92	93	94	97	94
CC1CN(C(=O)Cc2ccc(-c3ccccc3)cc2)CC(C)O1 (stereo not given)	93	97	93	97	93	93
CC(C)Cc1csc(NC(=O)c2ccccc2Cl)c1C(=O)O	80	81	85	78*	82	79*
CC(C)CNC(=O)c1ccc(Cl)c(N)c1	99	100	96	101	101	103
